The whole screen tested about 52,000 compounds, of which about 4,300 (8.3%) were called active. For the sample, actives were picked, then their nearest neighbours and some compounds at random. Values without a mark were called inactive. Rule as the data show it: active = survival mostly below about 52% (no sharp cut-off); inactive = mostly above about 56%.
The compounds below were run on DeltatarO mutant (assay: S. aureus survival, RN4220 and DeltatarO strains – OD600, teichoic acid synthesis inhibitors, primary screen (AID 463173)). Details: S. aureus RN4220 wild type/DeltatarO growth, OD600, 18 h, stronger effect = lower value, screened at 18.75 µg/mL (by protocol).

| Compound | survival |
| --- | --- |
| COc1ccc(NCc2nnc3n2CCCCC3)c(OC)c1 | 100% |
| N#C/C(=C\c1ccc(-c2ccc(F)cc2F)o1)c1nc2ccccc2[nH]1 | 22% (active) |
| CCOC(=O)c1ccc(NC(=O)Cc2coc3cc(C)cc(C)c23)cc1 | 60% |
| Cc1c(N)c(C)c(N)c(C)c1N | 96% |
| COc1ccc(CNC(=O)C2CCCN(C(=O)c3cnn(-c4ccc(F)cc4)c3-n3cccc3)C2)cc1 (stereo not given) | 86% |
| CCOC(=O)CCC(=O)Nc1nnc2n1CCS2 | 66% |
| CCOC(=O)c1cc2c(=O)n3ccccc3nc2n(CC2CCCO2)c1=NC(=O)c1ccccc1C (stereo not given) | 43% (active) |
| CCN(CC)C(=O)C1=CC(c2ccc3c(c2)OCO3)=NS(=O)(=O)N1C | 86% |
| Cc1cccc2cc(CN(CCO)S(=O)(=O)c3ccc(Cl)cc3)c(=O)[nH]c12 | 82% |
| O=C(O)CCCN1CCCC1=O | 81% |
| O=S(=O)(/C=C/c1ccccc1)N1CCOCC1 | 67% |
| CC(C)(C)OC(=O)N1CCC(c2c(C(=O)Nc3cccc(C(F)(F)F)c3)cnn2-c2ccc(F)cc2F)CC1 | 61% |
| O=C(Nc1sc2c(c1C(=O)NCc1ccco1)CCCC2)c1cc(=O)c2cc(Cl)ccc2o1 | 38% (active) |
| Cc1c(Cl)ccc2sc(NC(=O)c3ccc(S(=O)(=O)N4CCCc5ccccc54)cc3)nc12 | 55% |
| O=C(NCCc1nc2ccccc2n1Cc1ccccc1)c1ccco1 | 113% |
| COc1ccc2c(c1)c1c(c(=O)n(-c3ccccc3C)c(=O)n1Cc1cccc(C(F)(F)F)c1)n2C | 94% |
| O=C(NC1CC(=O)N(c2ccccc2)C1)c1cc2ccccc2o1 (stereo not given) | 89% |
| Cn1c(C(C(=O)NCC2CCCO2)N(Cc2ccc(F)cc2)C(=O)Cn2nnc3ccccc32)nc2ccccc21 (stereo not given) | 95% |
| COc1cccc(NC(=O)c2csc3c2CCCCC3)c1 | 37% (active) |
| COc1ccccc1N1CCN(C(=O)c2cc3c(=O)n(Cc4ccco4)ccc3nc2C)CC1 | 80% |
| Cc1ccccc1NC(=O)c1c(NC(=O)c2ccccc2)sc2c1CCC2 | 126% |
| CCC(Sc1nc2nccnc2c(=O)n1Cc1ccc(OC)cc1)C(=O)NC1CCCCC1 (stereo not given) | 104% |
| CC(C)(C)C(=O)C1C2C3COC(O3)C(=O)C2C2C=Cc3ccccc3N21 (stereo not given) | 124% |
| COC(=O)c1sccc1S(=O)(=O)N(CC(=O)NCc1ccc(C)cc1)c1ccc(C)c(C)c1 | 68% |
| COc1ccc(C(=O)Nc2ccc3oc(-c4cccnc4)nc3c2)cc1OC | 62% |
| CCn1c(=O)c2cc(C(=O)NCCCN(C)Cc3ccccc3)sc2c2ccccc21 | 106% |
| COc1cc(NS(=O)(=O)c2cnc(N)nc2)cc(OC)c1 | 76% |
| CCOc1ccc(Nc2c(S(=O)(=O)c3ccc(C)cc3)cnc3ccc(F)cc23)cc1 | 64% |

| Compound | survival |
| --- | --- |
| COc1ccc(N(CC(=O)NCCc2ccccc2)S(=O)(=O)c2ccccc2)c(OC)c1 | 57% |
| O=C1OC(C(=O)Nc2ccc(Cl)c(C(F)(F)F)c2)Cc2ccccc21 (stereo not given) | 55% |
| COc1cc(C(=O)N(Cc2cccnc2)c2nc3cc(C)c(C)cc3s2)cc(OC)c1OC | 49% |
| Cc1ccccc1-c1nnc(SCC(=O)N(C)C2CCCCC2)o1 | 67% |
| Cc1cccc(-n2nnc(-c3nc(-c4cccs4)no3)c2N)c1 | 87% |
| CCOC(=O)c1c(C)oc2nc(C)nc(Nc3cc(C)cc(C)c3)c12 | 89% |
| CCCC(=O)C1=C(O)C(C(=O)OC)C(C)(C)CC1=N (stereo not given) | 95% |
| Cc1ccc2c(c1)N(CCC(=O)NCc1ccc(F)cc1)C(=O)CO2 | 62% |
| Cc1ccc(C(C)C)c(OCC(=O)Nc2ccc(C(=O)OC3CCCCC3)cc2)c1 | 33% (active) |
| COc1ccc(-c2c3c(=O)n(C)c(=O)n(C)c3c3n2-c2ccccc2NC3c2ccc(O)cc2O)cc1 (stereo not given) | 0% (active) |
| COc1ccc(CNc2ccc(C)c(C)c2)c(OC)c1OC | 93% |
| Cn1cc(-c2cc3n(n2)CCC(=O)N3CCCC(=O)NCc2ccccc2)c2ccccc21 | 92% |
| CC(C)(C)c1ccc(OCCOCCn2c(-c3ccc(Cl)cc3)nc3ccccc3c2=O)cc1 | 115% |
| Cc1cccc(OCC(=O)OC2CCN(C)CC2)c1 | 100% |
| CCCSc1nnc2c(n1)OC(c1sccc1C)Nc1ccccc1-2 (stereo not given) | 79% |
| CCN(CC)CCCNC(=O)C1CCN(S(C)(=O)=O)CC1 | 85% |
| CC(C)NC(=O)CSc1nnc(Cc2ccccc2)n1Cc1ccco1 | 40% (active) |
| CCOC(=O)COc1ccc([N+](=O)[O-])cc1-c1ccnc2cc(-c3ccc(Cl)cc3)nn12 | 89% |
| Cc1ccc(CN2CCCN(Cc3c(C)cc(C)cc3C)S2(=O)=O)cc1 | 91% |
| CCC(Oc1ccc(F)cc1)C(=O)Nc1nc2c(s1)CCCC2 (stereo not given) | 83% |
| O=C(NCCc1ccccc1)c1ccc2c(c1)N(Cc1ccc(Cl)cc1)C(=O)CS2 | 144% |
| COc1ccc(Cn2ccn(Cc3cccc(OC)c3)c(=O)c2=O)cc1 | 46% (active) |
| CCOC(=O)c1ccc(NC(=O)C(=O)NCc2ccco2)cc1 | 63% |
| O=C(NC1CCCCC1)c1ccc(CSc2nc3cccnc3n2Cc2ccccc2)cc1 | 102% |
| CCC(C)(C)NC(=O)C1CCN(S(=O)(=O)c2c(C)noc2/C=C/c2ccc(C)cc2)CC1 | 52% (active) |
| COc1ccc(Nc2ncnc3sc4c(c23)CCCC4)cc1 | 69% |
| CCc1ccc(-n2nc3ccc(NC(=O)c4cc5ccccc5o4)cc3n2)cc1 | 65% |

Source: PubChem BioAssay AID463173 (ICCB-Longwood Screening Facility, Harvard Medical School, 2010)
